Measurements published in PubChem BioAssay AID1159580 (chemical genetic matrix, 2015).
Among all 5,500 compounds or so, about 2,000 (36%) were called active. Inconclusive results (about 18%) are left out. No stated cut-off is given here; in the data, active means normalized growth mostly below about 0.91 (no sharp cut-off); inconclusive means no clear call, values can overlap the other calls; inactive means mostly above about 0.92. This is one part of the list.

Test: chemical genetic growth profiling, strain panel (AID 1159580);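 further: tested at 20 µM; growth read once vehicle control cultures reached saturation at 30 °C; 1 = growth at the plate median or of vehicle wells; lower values mean less growth of the strain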
Conditions: growth OD
[1] = S. cerevisiae deletion strains, locus YAR019C, strain CDC15, active compounds read low
[2] = S. cerevisiae deletion strains, locus YBL105C, strain PKC1, active compounds read low
[3] = S. cerevisiae deletion strains, locus YBR135W, strain CKS1, active compounds read low
[4] = S. cerevisiae deletion strains, locus YBR160W, strain CDC28, active compounds read low
[5] = S. cerevisiae deletion strains, locus YDL017W, strain CDC7, active compounds read low
[6] = S. cerevisiae deletion strains, locus YDL028C, strain MPS1, active compounds read low
[7] = S. cerevisiae deletion strains, locus YDL101C, strain DUN1, active compounds read low
[8] = S. cerevisiae deletion strains, locus YDL108W, strain KIN28, active compounds read low
[9] = S. cerevisiae deletion strains, locus YDL132W, strain cdc53, active compounds read low
[10] = S. cerevisiae deletion strains, locus YDL214C, strain PRR2, active compounds read low
[11] = S. cerevisiae deletion strains, locus YDR052C, strain DBF4, active compounds read low
[12] = S. cerevisiae deletion strains, locus YDR054C, strain cdc34, active compounds read low
[13] = S. cerevisiae deletion strains, locus YDR226W, strain ADK1, active compounds read low
[14] = S. cerevisiae deletion strains, locus YDR477W, strain SNF1, active compounds read low
[15] = S. cerevisiae deletion strains, locus YER123W, strain YCK3, active compounds read low
[16] = S. cerevisiae deletion strains, locus YER133W, strain GLC7, active compounds read low
[17] = S. cerevisiae deletion strains, locus YFL009W, strain cdc4, active compounds read low
[18] = S. cerevisiae deletion strains, locus YFL029C, strain CAK1, active compounds read low
[19] = S. cerevisiae deletion strains, locus YFR003C, strain YPI1, active compounds read low
[20] = S. cerevisiae deletion strains, locus YFR019W, strain FAB1, active compounds read low
[21] = S. cerevisiae deletion strains, locus YGR040W, strain KSS1, active compounds read low
[22] = S. cerevisiae deletion strains, locus YGR052W, strain FMP48, active compounds read low
[23] = S. cerevisiae deletion strains, locus YGR092W, strain DBF2, active compounds read low
[24] = S. cerevisiae deletion strains, locus YHR030C, strain SLT2, active compounds read low
[25] = S. cerevisiae deletion strains, locus YHR079C, strain IRE1, active compounds read low
[26] = S. cerevisiae deletion strains, locus YHR082C, strain KSP1, active compounds read low
[27] = S. cerevisiae deletion strains, locus YHR205W, strain SCH9, active compounds read low
[28] = S. cerevisiae deletion strains, locus YIL147C, strain SLN1, active compounds read low
[29] = S. cerevisiae deletion strains, locus YJL095W, strain BCK1, active compounds read low
[30] = S. cerevisiae deletion strains, locus YJL157C, strain FAR1, active compounds read low
[31] = S. cerevisiae deletion strains, locus YJR016C, strain ILV3, active compounds read low
[32] = S. cerevisiae deletion strains, locus YJR066W, strain TOR1 (second series), active compounds read low
[33] = S. cerevisiae deletion strains, locus YJR066W, strain TOR1, active compounds read low
[34] = S. cerevisiae deletion strains, locus YKL048C, strain ELM1, active compounds read low
[35] = S. cerevisiae deletion strains, locus YKL067W, strain YNK1, active compounds read low
[36] = S. cerevisiae deletion strains, locus YKL101W, strain HSL1, active compounds read low
[37] = S. cerevisiae deletion strains, locus YKL203C, strain TOR2, active compounds read low
[38] = S. cerevisiae deletion strains, locus YLR113W, strain HOG1, active compounds read low
[39] = S. cerevisiae deletion strains, locus YLR133W, strain CKI1, active compounds read low
[40] = S. cerevisiae deletion strains, locus YLR403W, strain SFP1, active compounds read low
[41] = S. cerevisiae deletion strains, locus YML070W, strain DAK1, active compounds read low
[42] = S. cerevisiae deletion strains, locus YMR001C, strain CDC5, active compounds read low
[43] = S. cerevisiae deletion strains, locus YMR205C, strain PFK2 (second series), active compounds read low
[44] = S. cerevisiae deletion strains, locus YNL006W, strain LST8, active compounds read low
[45] = S. cerevisiae deletion strains, locus YNL020C, strain ARK1, active compounds read low
[46] = S. cerevisiae deletion strains, locus YNL161W, strain CBK1, active compounds read low
[47] = S. cerevisiae deletion strains, locus YNL183C, strain NPR1, active compounds read low
[48] = S. cerevisiae deletion strains, locus YNL207W, strain RIO2, active compounds read low
[49] = S. cerevisiae deletion strains, locus YNL307C, strain MCK1 (second series), active compounds read low
[50] = S. cerevisiae deletion strains, locus YOL078W, strain AVO1, active compounds read low
[51] = S. cerevisiae deletion strains, locus YOL136C, strain PFK27, active compounds read low
[52] = S. cerevisiae deletion strains, locus YOR061W, strain CKA2, active compounds read low
[53] = S. cerevisiae deletion strains, locus YOR119C, strain RIO1, active compounds read low
[54] = S. cerevisiae deletion strains, locus YOR231W, strain MKK1, active compounds read low
[55] = S. cerevisiae deletion strains, locus YPL031C, strain PHO85, active compounds read low
[56] = S. cerevisiae deletion strains, locus YPL153C, strain RAD53, active compounds read low
[57] = S. cerevisiae deletion strains, locus YPL204W, strain HRR25, active compounds read low
[58] = S. cerevisiae deletion strains, locus YPL209C, strain IPL1, active compounds read low
[59] = S. cerevisiae deletion strains, locus YPL256C, strain CLN2, active compounds read low
[60] = S. cerevisiae deletion strains, locus YPR025C, strain CCL1, active compounds read low
[61] = S. cerevisiae deletion strains, locus YPR106W, strain ISR1, active compounds read low
[62] = S. cerevisiae deletion strains, locus YPR111W, strain DBF20, active compounds read low
[63] = S. cerevisiae deletion strains, strain NNK1, active compounds read low
[64] = S. cerevisiae deletion strains, strain TSCII, active compounds read low

Measured: normalized growth

COc1cccc(C(=O)C(C#N)=C(SC)SC)c1
active: [1] 0.875 | [2] 0.88 | [3] 0.87 | S. cerevisiae deletion strains, locus YBR136W, strain MEC1, active compounds read low 0.879 | [4] 0.878 | [5] 0.881 | [6] 0.884 | [7] 0.901 | [8] 0.894 | [9] 0.874 | [10] 0.429 | [11] 0.879 | [12] 0.855 | [13] 0.87 | [14] 0.393 | [15] 0.256 | [16] 0.295 | [17] 0.869 | [18] 0.872 | [19] 0.88 | [20] 0.287 | S. cerevisiae deletion strains, locus YFR028C, strain CDC14, active compounds read low 0.868 | [21] 0.331 | [22] 0.294 | [23] 0.206 | [24] 0.192 | [25] 0.307 | [26] 0.298 | [27] 0.321 | [28] 0.885 | [29] 0.264 | [30] 0.37 | [31] 0.874 | [32] 0.275 | [33] 0.268 | [34] 0.45 | [35] 0.508 | [36] 0.434 | S. cerevisiae deletion strains, locus YKL193C, strain SDS22, active compounds read low 0.886 | [37] 0.291 | [38] 0.324 | [39] 0.44 | [40] 0.265 | [41] 0.346 | [42] 0.876 | [43] 0.526 | S. cerevisiae deletion strains, locus YMR277W, strain FCP1, active compounds read low 0.881 | [44] 0.887 | [45] 0.432 | [46] 0.871 | [47] 0.298 | [48] 0.88 | S. cerevisiae deletion strains, locus YNL222W, strain SSU72, active compounds read low 0.891 | [49] 0.293 | [50] 0.868 | [51] 0.301 | [52] 0.423 | [53] 0.317 | [54] 0.366 | S. cerevisiae deletion strains, locus YOR329C, strain SCD5, active compounds read low 0.872 | [55] 0.309 | [56] 0.387 | [57] 0.294 | [58] 0.877 | [59] 0.292 | [60] 0.875 | [64] 0.867
inactive: S. cerevisiae deletion strains, locus YJL128C, strain PBS2, active compounds read low 0.89 | [61] 0.893 | [62] 0.902 | [63] 0.89

CSC(SC)=C(C#N)C(=O)c1ccccc1Cl
inactive: [4] 0.937 | [5] 0.911 | [6] 0.934 | [8] 0.927 | [13] 0.911 | [19] 0.915 | [28] 0.937 | [61] 0.936 | [62] 0.934
active: [1] 0.422 | [2] 0.636 | [3] 0.816 | [7] 0.583 | [9] 0.626 | [10] 0.135 | [11] 0.826 | [12] 0.507 | [14] 0.134 | [15] 0.114 | [16] 0.116 | [17] 0.707 | [18] 0.326 | [20] 0.105 | [21] 0.13 | [22] 0.144 | [23] 0.118 | [24] 0.118 | [25] 0.134 | [26] 0.133 | [27] 0.0151 | [29] 0.119 | [30] 0.121 | [31] 0.863 | [32] 0.105 | [33] 0.105 | [34] 0.182 | [35] 0.163 | [36] 0.153 | [37] 0.0997 | [38] 0.147 | [39] 0.132 | [40] 0.0452 | [41] 0.113 | [42] 0.732 | [43] 0.179 | [44] 0.304 | [45] 0.115 | [46] 0.661 | [47] 0.133 | [48] 0.355 | [49] 0.106 | [50] 0.573 | [51] 0.101 | [52] 0.122 | [53] 0.125 | [54] 0.127 | [55] 0.108 | [56] 0.121 | [57] 0.117 | [58] 0.774 | [59] 0.161 | [60] 0.723 | [63] 0.342 | [64] 0.434

COc1cccc(CC(=O)NN)c1
inactive: S. cerevisiae deletion strains, locus YAL013W, strain DEP1, active compounds read low 0.982 | S. cerevisiae deletion strains, locus YBR229C, strain ROT2, active compounds read low 1.02 | [7] 1.05 | S. cerevisiae deletion strains, locus YDL134C, strain PPH21, active compounds read low 0.995 | S. cerevisiae deletion strains, locus YDR150W, strain NUM1, active compounds read low 1.03 | S. cerevisiae deletion strains, locus YEL061C, strain CIN8, active compounds read low 1 | S. cerevisiae deletion strains, locus YGR078C, strain PAC10, active compounds read low 1.04 | S. cerevisiae deletion strains, locus YGR229C, strain SMI1, active compounds read low 0.999 | [24] 1.06 | S. cerevisiae deletion strains, locus YHR087W, strain rtc3, active compounds read low 0.971 | S. cerevisiae deletion strains, locus YJL187C, strain SWE1, active compounds read low 0.981 | S. cerevisiae deletion strains, locus YJR043C, strain POL32, active compounds read low 1.02 | S. cerevisiae deletion strains, locus YJR075W, strain HOC1, active compounds read low 0.991 | S. cerevisiae deletion strains, locus YKL190W, strain CNB1, active compounds read low 1 | S. cerevisiae deletion strains, locus YLR039C, strain RIC1, active compounds read low 1.02 | S. cerevisiae deletion strains, locus YLR058C, strain SHM2 (second series), active compounds read low 0.987 | S. cerevisiae deletion strains, locus YLR085C, strain ARP6, active compounds read low 0.995 | S. cerevisiae deletion strains, locus YLR262C, strain YPT6, active compounds read low 0.98 | S. cerevisiae deletion strains, locus YML094W, strain GIM5, active compounds read low 0.982 | S. cerevisiae deletion strains, locus YMR219W, strain ESC1, active compounds read low 0.986 | S. cerevisiae deletion strains, locus YMR263W, strain SAP30, active compounds read low 1 | S. cerevisiae deletion strains, locus YMR307W, strain GAS1, active compounds read low 0.987 | S. cerevisiae deletion strains, locus YNL153C, strain GIM3, active compounds read low 1.04 | S. cerevisiae deletion strains, locus YNL298W, strain CLA4 (second series), active compounds read low 1.02 | S. cerevisiae deletion strains, locus YNL322C, strain KRE1, active compounds read low 1.01 | S. cerevisiae deletion strains, locus YNR030W, strain Alg12, active compounds read low 0.986 | S. cerevisiae deletion strains, locus YPL055C, strain LGE1, active compounds read low 0.96 | S. cerevisiae deletion strains, locus YPL241C, strain CIN2, active compounds read low 1.01 | S. cerevisiae deletion strains, locus YPR135W, strain CTF4, active compounds read low 1.04 | S. cerevisiae strains, strain wild type, active compounds read low 1.02
